Calls of active or inactive are those of the source. The calls were made as follows: active = hit-call score of the fitted dose curve at least 0.9, where 1 is the maximum; inactive = score below 0.9.

Chain of Apoptosis regulator Bcl-2 (Homo sapiens) (P10415 whole entry, looked up): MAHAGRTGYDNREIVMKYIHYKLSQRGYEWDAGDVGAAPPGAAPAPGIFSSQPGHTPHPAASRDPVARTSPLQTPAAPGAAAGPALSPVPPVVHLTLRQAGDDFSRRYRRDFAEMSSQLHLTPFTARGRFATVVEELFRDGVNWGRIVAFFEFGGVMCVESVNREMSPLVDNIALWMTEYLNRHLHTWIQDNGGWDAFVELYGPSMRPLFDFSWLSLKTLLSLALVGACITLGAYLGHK

Read-out in the experiment: Apoptosis regulator Bcl-2 (Homo sapiens) (UniProt P10415)
Kind of experiment: LTEA_HepaRG_BCL2: Life Technologies and Expression Analysis (LTEA) Assay for Bcl-2 gene using HepaRG (AID 2283475).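 Also: BCL2 transcript by TaqMan qRT-PCR normalised to ACTB GAPDH and POLR2A.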 The conditions noted are these: mRNA level, 48 h; actives raise or lower the signal. The protocol: LTEA_HepaRG is a cell based, multiplexed-readout assay that uses HepaRG, a human liver cell line, with measurements taken at 48 hours after chemical dosing on a 96-well plate.LTEA_HepaRG_BCL2 is one of 102 assay component(s) measured in the LTEA HepaRG cell culture assay. It is a marker of Cell proliferation, survival, death.Data from the assay component LTEA_HepaRG_BCL2 was analyzed into 1 endpoint. This assay endpoint, LTEA_HepaRG_BCL2, was analyzed with bidirectional fitting relative to DMSO as the negative control and baseline of activity. Using a type of inducible reporter, measures of mRNA induction for gain or loss-of-signal activity can be used to understand regulation of transcription factor activity. To generalize the intended target to other relatable targets, this assay endpoint is annotated to the cell cycle intended target family, where the subfamily is Cell proliferation, survival, death.
A total of 1060 chemcials from the ToxCast library were tested in eight-point concentration-response experiments. Cell culture and cytotoxicity assays were conducted at Thermo Fisher Scientific's Custom Services facility (Madison, WI). A single lot of human HepaRG cells (Thermo Fisher Scientific, Frederick, MD) was used for the cell culture experiments. 96-well format collagen type I coated plates of human HepaRG cells were prepared using established methods. Briefly, cryopreserved HepaRG cells were thawed, plated at a density of approximately 100,000 cells/well in HepaRG Thaw, Plate, and General Purpose media (HPRG770, Thermo Fisher Scientific), and incubated for 48 hours. 0.5% DMSO was selected as vehicle control to balance the requisite need of DMSO in HepaRG cultures to maintain differentiation (for example, baseline metabolism, proportions of hepatocytes vs. cholangiocytes), while enabling further hepatic receptor pathway activation (for example, PXR and CAR) in response to chemical exposure. 48 hours after plating, the culture medium was replaced with HepaRG Serum-Free Incudtion Media. Cells were exposed to each test chemical in duplicate and maintained in CO2 incubators for another 48 hours. Chemical plates were thawed to room temperature and 200x concentrations of treatment groups were prepared. 8-point conentration-reponse curves were made with the highest exposure at 100 uM, followed by half-log dilutions, all in 0.5% DMSO. Each test plate contained variouse controls, induction positive controls (1mM phenobarbital), cytotoxicity positive controls ([…] aflatoxin B1), vehicle controls (0.5% DMSO), and total lysis controls (0.5% DMSO). Cell morphology images were taken using an Essen IncuCyte FLR automated microscope, with six 96-well plates imaged in about 24 minutes. Images were captured and exported and JPEG files. Spent culture media was transfered to black-well plates for the LDH assay, and remaining media was sorted at -80 C for later use. Cells were treated with RLT buffer and frozen until shipped for gene expression analysis. Total RNA was isolated from the cell suspension in 75 uL of Buffer RLT (Qiagen, Germantown, MD 20874) by Quintiles/Expression Analysis (Durham, NC) using a custom isolation procedure. Total RNA from each plate well was transferred to a preamplification plate. Fluidigm's 96.96 Dynamic ArrayTM (Fluidigm, Amsterdam, the Netherlands) technology was used for gene expression analyses by quantitative reverse transcription polymerase chain reaction (qRT-PCR, performed by Quintiles/Expression Analysis, Durham, NC)89. Standard TaqManTM Assays (Applied Biosystems/ThermoFisher Scientific, Foster City, CA) were used to assess the expression of 93 genes selected based on their selectivity and sensitivity to important hepatic receptors known to be modulated by environmental chemicals; importance in human hepatocyte functionality; and hepatotoxicity. […]
Consider `CC=Cc1ccc(O)c(OC)c1`, for which the call was inactive.

For the compound `Cc1ccc(N(C)C)cc1`, the compound was classed as inactive.

With `Oc1ccc2c(c1)OC[C@@H](N1CCC(O)(c3ccc(F)cc3)CC1)[C@H]2O`, the compound was called inactive.

`Cc1ccc2ncccc2c1`: the result was inactive.

As to `C[Si]1(C)O[Si](C)(C)O[Si](C)(C)O[Si](C)(C)O1`, the result was inactive.

For `CCCCCCCCCCCCCCCCCC(=O)O`, the compound was classed as inactive.

In the case of `Cc1nc(-c2ccc3c(c2)CCN(CCC2CCC(NC(=O)/C=C/c4ccc(F)cc4)CC2)CC3)no1` (stereo not given), the result was inactive.

Regarding `CC1(C)CC(N=C=O)CC(C)(CN=C=O)C1` (stereo not given), the result was inactive.

Turning to `CCCCCCCCCCCCCO`, the compound was classed as inactive.

Regarding `Cc1ccc(Cl)cc1`, the result was inactive.

Regarding `NCCO`, the result was inactive.

For the compound `Cc1ccc(C)c(C)c1`, the call was inactive.

For `Cc1ccc(C(C)C)c(O)c1`, the outcome was inactive.

As usually defined, the AC50 is the concentration giving half of the maximal activity seen. For `COc1ccc(S(=O)(=O)N2C(=O)[C@@](c3ccccc3OC)(N3C[C@H](O)C[C@H]3C(=O)N(C)C)c3cc(Cl)ccc32)c(OC)c1`, the AC50 was 50 µM (active).

With `Nc1ccc2c(c1)C(=O)c1ccccc1C2=O`, the compound was classed as inactive.

Regarding `CCCCCC(=O)O`, the outcome was inactive.

For `CCCCCCCCCCCCCCCC`, the compound was classed as inactive.

Turning to `COc1cc(S(=O)(=O)O)c(C)cc1N=Nc1c(O)ccc2cc(S(=O)(=O)O)ccc12`, the outcome was inactive.

As for `NC(=O)Cn1c(=O)cc(CCN2CCN(c3nccc4sccc34)CC2)c2ccc(F)cc21`, the AC50 was 50 µM (active).

As to `FC(F)(F)C(F)(F)C(F)(F)C(F)(F)C(F)(F)C(F)(F)CCI`, the compound was called inactive.

Regarding `CC(C)c1ccc(C(=O)N=C(N)N)cc1S(C)(=O)=O`, the half-maximal activity concentration (AC50) is 0.558 µM (active).

Regarding `Cc1cc(NC(=O)C(=O)O)cc(C)c1Oc1ccc(O)c2c1CCC2`, the compound was classed as inactive.

As to `CCCCN(CCCC)CCCC`, the compound was called inactive.

Consider `Clc1cc(Cl)c(Cl)cc1Cl`, for which the call was inactive.

For `C1CCC(SSC2CCCCC2)CC1`, the result was inactive.

With `Cc1ccc(C)c(O)c1C`, the outcome was inactive.

For the compound `Cc1cccc(Nc2cc(Cl)nc(SCC(=O)O)n2)c1C`, the compound was classed as inactive.

As to `Nc1ccccc1N`, the compound was classed as inactive.

Consider `CCCCc1ccc2c(n1)[C@@H](c1ccc(OC)cc1C[C@H](C)C(=O)O)[C@H](C(=O)O)[C@H]2c1ccc2c(c1)OCO2`, for which the result was inactive.

As to `O=C(OCCCCCOC(=O)c1ccccc1)c1ccccc1`, the AC50 was 1.67 µM (active).

For the compound `CC(=O)C(C)=CC1C(C)=CCCC1(C)C` (stereo not given), the compound was called inactive.

As for `O=c1[nH]cc(F)c(=O)[nH]1`, the call was inactive.

Consider `c1cc(-c2ccncc2)ccn1`, for which the compound was called inactive.

Turning to `CC(C)(C)c1cc(O)c(C(C)(C)C)cc1O`, the compound was classed as inactive.

As to `NS(=O)(=O)c1cc2c(cc1Cl)NCNS2(=O)=O`, the result was inactive.

In the case of `CC(=O)OCCOCCOCCOC(C)=O`, the compound was called inactive.

Take `COc1ccc(C)cc1N`: the call was inactive.

Turning to `COCCOC[C@H](CC1(C(=O)NC2CCC(C(=O)O)CC2)CCCC1)C(=O)Oc1ccc2c(c1)CCC2` (stereo not given in full), the outcome was inactive.

For the compound `OC[C@@H](O)[C@@H](O)[C@H](O)[C@H](O)CO`, the compound was classed as inactive.

Turning to `CN1CCN(Cc2cc(-c3ccc4[nH]c(=O)oc4c3)co2)[C@@H](c2ccc(F)cc2)C1`, the compound was called inactive.

The values are drawn from PubChem BioAssay (EPA / NIEHS).
